Screening results: PubChem, several laboratories
The list is not random: actives were taken first. Their share in the collection is about 1.6%.
GC-A act: GC-A (human) enzyme activation. hit rate 0.14% among 370,000. P16066. HEK293 GC-A cells, cGMP TR-FRET, EC30 ANP; 0% at EC30 ANP, 100% saturating ANP. activation, % at 10 µM; in the data active = activation above about 40%
Target sequence (P16066 whole entry, looked up): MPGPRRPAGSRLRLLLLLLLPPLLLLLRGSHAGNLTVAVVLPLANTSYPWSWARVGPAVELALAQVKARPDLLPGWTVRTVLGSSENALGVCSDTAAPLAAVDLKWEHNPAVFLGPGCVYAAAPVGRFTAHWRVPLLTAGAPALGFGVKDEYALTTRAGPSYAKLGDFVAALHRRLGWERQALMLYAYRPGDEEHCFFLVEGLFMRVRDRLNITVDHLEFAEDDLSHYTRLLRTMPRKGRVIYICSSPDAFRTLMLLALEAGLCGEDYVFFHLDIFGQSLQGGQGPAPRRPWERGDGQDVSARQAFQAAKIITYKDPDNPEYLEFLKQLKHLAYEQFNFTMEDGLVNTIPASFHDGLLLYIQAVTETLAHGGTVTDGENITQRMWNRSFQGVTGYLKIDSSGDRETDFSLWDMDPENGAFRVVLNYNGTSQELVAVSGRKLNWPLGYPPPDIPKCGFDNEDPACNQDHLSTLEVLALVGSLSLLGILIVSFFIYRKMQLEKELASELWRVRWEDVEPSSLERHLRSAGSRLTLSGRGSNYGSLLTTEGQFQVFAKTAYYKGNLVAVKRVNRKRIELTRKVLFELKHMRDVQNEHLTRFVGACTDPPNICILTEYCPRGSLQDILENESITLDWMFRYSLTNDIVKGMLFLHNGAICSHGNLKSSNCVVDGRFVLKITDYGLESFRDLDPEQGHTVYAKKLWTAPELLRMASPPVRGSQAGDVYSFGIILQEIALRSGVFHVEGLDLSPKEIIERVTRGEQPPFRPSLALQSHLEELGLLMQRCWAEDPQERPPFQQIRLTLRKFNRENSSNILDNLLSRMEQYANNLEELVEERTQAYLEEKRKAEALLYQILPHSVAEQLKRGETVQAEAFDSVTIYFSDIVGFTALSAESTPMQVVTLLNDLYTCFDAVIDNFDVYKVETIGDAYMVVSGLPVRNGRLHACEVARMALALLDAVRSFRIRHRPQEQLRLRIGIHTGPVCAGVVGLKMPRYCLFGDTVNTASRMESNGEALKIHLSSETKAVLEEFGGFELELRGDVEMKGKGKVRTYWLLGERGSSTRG
NR1D1 modulator: modulators of human Rev-erb alpha DNA binding. Rev-erbα–FITC-DNA binding, fluorescence polarization, 90 min. AID 1259318. activity, % at 10 µM. hit rate 0.79% among 370,000. P20393;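 active = activity above about 14%, limit read from the data; passing the limit was not always enough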
NPR2 activator: GC-B (human) receptor activation | hit rate 0.11% among 370,000 | P20594 | HEK293-GC-B cells, CNP EC30, cGMP TR-FRET; 0% at EC30 CNP, 100% saturating CNP | activation, % at 10 µM | AID 1920062;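 active = activation at 10 µM reaching about 35% in either raw or pattern-adjusted values, limit read from the data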
V-ATPase pH: regulators of yeast V-ATPase proton transport; S. cerevisiae, pHLuorin cytosolic pH fluorescence; response, % at 10 µM; hit rate 0.37% among 350,000; in the data active = response mostly above about 7.3%, no sharp cut-off; inactive = mostly below about 5.4%; note: actives read high
PG9 binder: binds the HIV-1 gp120 antibody PG9; TR-FRET gp120-PG9 antibody binding; inhibition, % at 6.7 µM; hit rate 0.43% among 360,000; AID 624416; in the data active = inhibition above about 8.5%
Rev-erbA confirm: confirmation of modulators of human Rev-erb alpha DNA binding. shares compounds with NR1D1 modulator. activation, % at 25 µM. hit rate 61% among 3,000. Rev-erb alpha FITC-DNA binding, fluorescence polarization, 90 min;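 active = activation at or above a set limit, or at least 3 SD above the negative control mean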
RORg DNA counter: affects RORgamma DNA binding in a Rev-erb alpha counter-screen | shares compounds with NR1D1 modulator | purified RORgamma protein-FITC-DNA binding, fluorescence polarization | IC50, µM | hit rate 8% among 910 | AID 1259320;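 active = Compounds whose fitted half-maximal concentration for disrupting protein-DNA binding is below 10 micromolar; the record names Rev-erb in its text, so the target is in doubt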
Of the large screens only hits and unclear results are named; the others gave an inactive call (follow-up assays come after a bar, where shown).

COc1ccc(CN2CCN(CCCc3ccccc3)C(CCO)C2)c(O)c1 (stereo unspecified)	none
COc1ccc(NC(=O)NC2CCN(S(=O)(=O)c3ccc(F)cc3)CC2)cc1OC	none (no result: V-ATPase pH, PG9 binder)
CCOC(=O)c1c(-c2ccccc2)csc1NC(=O)/C(C#N)=C/c1ccc(O)c(OC)c1	NR1D1 modulator 26 | Rev-erbA confirm 36 | RORg DNA counter inactive
c1ccc(Sc2cnc3ccccc3n2)cc1	NR1D1 modulator 20 | Rev-erbA confirm 22
CCC(=O)Nc1nc2ccc(NC(C)=O)cc2s1	none
CC(=O)c1sc(NC(=O)COc2ccc(Cl)cc2C)nc1C	NR1D1 modulator 84.1 | Rev-erbA confirm 25.3
CC(=O)Nc1ccc(S(=O)(=O)N2CCN(Cc3nc4sc(C)c(C)c4c(=O)[nH]3)CC2)cc1	NR1D1 modulator 31 | Rev-erbA confirm inactive
Cc1ccc(C(=O)OCC(=O)NCc2cccs2)cc1C	none
CCOC(=O)c1c(-c2ccc(C)cc2)csc1NC(=O)c1cccc(N2C(=O)CCC2=O)c1	NR1D1 modulator 26 | Rev-erbA confirm inactive
COCCNC(=O)C1CCC(CNS(=O)(=O)c2cccc3nsnc23)CC1 (stereo unspecified)	none
COC(=O)[C@]12C[C@H](CC(=O)N3CCOCC3)C(=O)N(Cc3ccco3)C1=C[C@H](C(C)C)O[C@@H]2C1CC1	none (no result: V-ATPase pH, PG9 binder)
CCc1ccc(OCC(=O)NNC(=O)CSc2ncnc3sc(C)c(C)c23)cc1	NR1D1 modulator 26 | Rev-erbA confirm inactive
CCN(c1ccccc1C)S(=O)(=O)c1cc2c3c(c1)CCC(=O)N3CCC2	NR1D1 modulator 28 | Rev-erbA confirm 41 | RORg DNA counter inactive
O=C(Nc1ccc2nn(-c3ccccc3)nc2c1)c1ccc(Br)o1	NR1D1 modulator 36.6 | Rev-erbA confirm 26.0
CCCC(=O)Nc1c2c(nn1-c1ccccc1)CSC2	none
CC(=O)Nc1nc2ncccn2c1-c1ccc(F)c(F)c1	none (no result: V-ATPase pH, PG9 binder)
CN(C)C(=O)CSc1nc2ccccc2c(=O)[nH]1	none
COc1ccc2cc(C(=O)NC3CCCCC3)c(=O)oc2c1	NR1D1 modulator 42 | Rev-erbA confirm 19
CC(C)(C)OC(=O)C1[C@H](O)C=CC[C@H]1S(=O)c1ccccc1 (stereo partly specified)	none (no result: V-ATPase pH, PG9 binder)
CCOc1cccc2sc(Nc3nc4ccc(NC(C)=O)cc4s3)nc12	NR1D1 modulator 49 | Rev-erbA confirm inactive
O=C(CSc1nc(-c2ccco2)cc(C(F)(F)F)n1)NC1CCCCCCC1	NR1D1 modulator 25 | Rev-erbA confirm inactive
COC(=O)[C@H](C(C)C)N1Cc2nnn(Cc3ccccc3)c2-c2cc(F)ccc2S1(=O)=O	none (no result: V-ATPase pH, PG9 binder)
O=c1oc2c3c4c(cc2c(C(F)(F)F)c1CCN1CCOCC1)CCCN4CCC3	NR1D1 modulator 52 | Rev-erbA confirm 63 | RORg DNA counter inactive
CC1CC(OC(=O)c2ccccc2)CC(C)(C)N1 (stereo unspecified)	none (no result: GC-A act, NPR2 activator, V-ATPase pH, PG9 binder)
CCc1nc2oc3ccc(C)cc3c(=O)c2cc1C(=O)OC	NR1D1 modulator 30 | Rev-erbA confirm 27
Cc1ccc2nsnc2c1S(=O)(=O)N(Cc1ccco1)Cc1cc2cccc(C)c2[nH]c1=O	NR1D1 modulator 26 (no result: PG9 binder) | Rev-erbA confirm inactive
Cc1cccc(CSc2nc3c(cc2C#N)CCC3)c1	NR1D1 modulator 47 | Rev-erbA confirm 30
C#CCNC(=O)C[C@H]1C[C@@]2(C(=O)OC)C(=C[C@H](C3CCCC3)O[C@@H]2C)N(Cc2ccc(Cl)cc2Cl)C1=O	none (no result: V-ATPase pH, PG9 binder)
CCN1/C(=C/c2ccc3cccc(C)c3[n+]2CC)Sc2ccccc21	NR1D1 modulator 48 | Rev-erbA confirm 71 | RORg DNA counter inactive
Cc1cc(NC(=O)/C=C/c2ccc(F)cc2)n(-c2nc3ccccc3[nH]2)n1	none
CCCN1C(=O)c2cccc3c(N4CCCCC4)ccc(c23)C1=O	NR1D1 modulator 96 | Rev-erbA confirm 97 | RORg DNA counter inactive
COc1cc(/C=N/NC(=O)c2c(C)nc3ccc(Cl)cn23)cc(OC)c1OC	NR1D1 modulator 50 | Rev-erbA confirm 47 | RORg DNA counter inactive
CN1[C@H](Cc2ccccc2)COc2cccc(F)c2S1(=O)=O	none (no result: V-ATPase pH, PG9 binder)
